Assay results: PubChem BioAssay AID1259397 (Fisher Drug Discovery Resource Center, 2018)
“And” between values parts separate entries of the source, which are not always exact repeats. Equal entries are not always repeated. Among all 130,000 compounds or so, about 230 (0.18%) were called active. The list comes from a sample in which actives are over-represented; it also holds similar structures and randomly drawn compounds. A number with no mark means an inactive call.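 How the source made its calls: active means inhibition of cGAS enzyme activity at or above 60%; inactive means the rest.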

These molecules were tested against Cyclic GMP-AMP synthase (Mus musculus) (UniProt Q8C6L5) (assay: inhibitors of Mus musculus cyclic GMP-AMP synthase, initial high-throughput assay, cell-free, RapidFire MS (AID 1259397;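 further: enzyme stimulated by 45 bp dsDNA with ATP and GTP substrates; cGAMP share of summed cGAMP plus half ATP and half GTP signals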)). Conditions: recombinant mouse cGAS, cGAMP by RapidFire MS; at 12.5 µM; active compounds read high.
Cyclic GMP-AMP synthase (Mus musculus), sequence (Q8C6L5 whole entry, looked up): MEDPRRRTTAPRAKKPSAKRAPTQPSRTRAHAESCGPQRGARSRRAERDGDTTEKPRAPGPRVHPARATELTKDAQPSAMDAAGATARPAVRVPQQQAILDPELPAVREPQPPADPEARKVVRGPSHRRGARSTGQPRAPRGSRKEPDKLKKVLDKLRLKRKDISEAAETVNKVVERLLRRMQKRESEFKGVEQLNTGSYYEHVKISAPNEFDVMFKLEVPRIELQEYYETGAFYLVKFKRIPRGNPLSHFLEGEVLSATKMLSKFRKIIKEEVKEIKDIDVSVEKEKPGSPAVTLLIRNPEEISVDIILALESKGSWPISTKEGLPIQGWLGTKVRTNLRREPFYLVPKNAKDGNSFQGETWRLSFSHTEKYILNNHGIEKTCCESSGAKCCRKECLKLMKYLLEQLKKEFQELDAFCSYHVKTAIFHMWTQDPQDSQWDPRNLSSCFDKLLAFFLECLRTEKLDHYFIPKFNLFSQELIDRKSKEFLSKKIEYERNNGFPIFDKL

Compound | inhibition
CC(CCS(C)=O)NC(=O)Nc1ncc(-c2ccccc2)s1 (stereo unspecified) | -2.71%
Cc1cc(-n2cnnc2)ncc1-c1ccc(O)cc1 | -7.05%
O=C(Nc1ccccc1Cl)C(=O)N1CCC2(CC1)C(=O)Nc1ccccc12 | -33.1%
COc1ccc(C(=O)NC2CC2)cc1OC1CCN(C/C=C/c2ccccc2)CC1 | -2.34%
NC(=O)Cn1nnc(-c2ccccc2Br)n1 | -12.5%
CC1(C(=O)NCc2ccc3c(c2)OCO3)CCN1CCc1ccccc1 (stereo unspecified) | -12.7%
Cc1[nH]n(-c2nc(O)c(C)c(=O)[nH]2)c(=O)c1CCO | -3.37%
CCNC(=O)c1cc(Cl)ccc1NS(=O)(=O)c1cn[nH]c1 | -6.14%
CCC1(C)Cc2ccccc2-c2nc3[nH][nH]c(=S)n3c(=O)c21 (stereo unspecified) | 15%
CCOc1ccc2c(c1)C(C)CC(C)(C)N2C(=O)C1CCN(C(=O)C2CC2)CC1 (stereo unspecified) | -7.85%
CCN(CC)C(=O)N1CCCC(C(=O)Nc2ccc(S(=O)(=O)C(F)F)cc2)C1 (stereo unspecified) | 6.42%
COc1ccccc1-c1n[nH]c(=S)n1-c1ccc(C)cc1 | -2.19%
O=C(CCOc1ccccc1)N1CC(c2ccncc2)C1 | -7.26%
CN1CCN2CCN(C(=O)c3cccc(N4CCNC4=O)c3)CC2C1=O (stereo unspecified) | -13.8%
COc1ccccc1CNC(=O)CC1C(=O)NCCN1Cc1ccccc1C (stereo unspecified) | -7.58%
O=S(=O)(c1ccc2c(c1)OCCCO2)N1CCCC(c2nc3ccccc3s2)C1 (stereo unspecified) | 10%
CCCNc1nc2c(C)cccn2c(=O)c1C=C1SC(=S)N(CC(C)C)C1=O | -5.08%
O=C1COCc2ccc(-c3cccnc3)cc2N1CC1CC1 | -11.8%
COc1ccc(NC2CCCN(c3nc(C(F)(F)F)nc(C)c3C)C2)cc1 (stereo unspecified) | -21.1%
CC(Nc1cccc(Br)c1)N1C(=O)CCC1=O (stereo unspecified) | -5.36%
COc1ccccc1/C=C/C=C1\N=C(c2ccc(C(C)(C)C)cc2)OC1=O | -5.55%

Compound | inhibition
COC(=O)c1ccc(-c2nc(CN3CCN(C(=O)c4cccc(OC)c4)CC3)c(C)o2)cc1 | -3.22%
CC(N)=C(C#N)C(=O)COC(=O)C12CC3CC(CC(Br)(C3)C1)C2 | -14%
CCCN1C(=O)CCc2cc(NC(=O)COC)ccc21 | -1.31%
Cc1ccc(NC(=O)CN2Cc3ccccc3CC2C(N)=O)cc1 (stereo unspecified) | -6.79%
C=CC[C@H]1CC(C)=C[C@H](CC=C)N1C(=O)c1cnc2cccc(C)n2c1=O | -2.04%
CCC(c1nnc(SC(C)C(N)=O)n1Cc1ccccc1)N(C)C (stereo unspecified) | -4.22%
C=CCNC(=O)c1cccnc1-c1ccc(OC)c2ncccc12 | -6.67%
Cc1c(C(=O)NCc2cccs2)sc(=O)n1Cc1ccccc1C(F)(F)F | -4.53%
COc1cccc(N(CN2C(=O)c3ccccc3C2=O)C(C)=O)c1 | 22.9%
Cn1ccnc1CN(C(=O)c1scc2c1CCCC2)C1CC1 | -27.6%
Cc1ccc(NS(=O)(=O)c2ccccc2C(F)(F)F)cc1C | -9.68%
CC(C)C1CN(C(=O)CCn2cncn2)CCCN1Cc1ccc(F)cc1 (stereo unspecified) | -18%
CN(C)CCNc1cc(-c2n[nH]c(C(F)(F)F)n2)c2cc[nH]c2n1 | -6.32%
Cc1c(C(=O)NCc2cccc([N+](=O)[O-])c2)sc(=O)n1CCc1ccccc1 | -3.1%
Cc1nc2c(c(NCc3csc(-c4cnccn4)n3)n1)CCN(C)CC2 | -14.9%
Cc1c(C)c(C)c(C(=O)C2CCN(C(=O)CC3NC(=O)NC3=O)CC2)c(C)c1C (stereo unspecified) | -1.46%
O=C(NCCc1ccccc1)C1=COC2=NC(=O)N(Cc3ccccc3C(F)(F)F)CCN12 | -9.37%
CCc1ccc(NC(=O)C(C)n2cc(C(F)(F)F)ccc2=O)cc1 (stereo unspecified) | -4.23%
COc1cc(C=C2SC(=S)NC2=O)cc(Br)c1O | 12%
CC(C)(C)CN(CCO)Cc1ncc(C(C)(C)C)o1 | -4.58%
O=C1CN(c2ccc(NC(=O)c3ccc4c(c3)COC4)cc2)CCN1 | -2.78%

Compound | inhibition
CCNC(=O)C1(C)CCN(Cc2ccc(C(=O)OCC)o2)C1 (stereo unspecified) | -5.82%
O=C1NC(=S)SC1=Cc1ccccc1F | 62.6% (active)
O=c1oc2c(CN3CC4CC(C3)c3cccc(=O)n3C4)c(O)ccc2cc1-c1nc2ccccc2s1 (stereo unspecified) | -0.297%
O=S(=O)(c1ccc(Oc2nc(C(F)(F)F)nc3ccccc23)cc1)N1CCOCC1 | -25.2%
CCc1ccc(Cl)c(CC)c1NC(=O)c1cnccn1 | -4.79%
CCC(N)(C(=O)OC)c1ccccc1 (stereo unspecified) | -5.42%
O=S(=O)(NCc1ccccc1)NCc1csc(-c2cnccn2)n1 | -34.7%
Cc1cc(CN2CCN3C(=O)CNC(=O)C3C2)ccc1N1CCCC1 (stereo unspecified) | -4.4%
CCCNC(=O)C1(C)CCCN(Cc2c(C)nn(-c3ccccc3)c2C)C1 (stereo unspecified) | -6.24%
O=C(CCc1nc2ccccc2s1)NC1CCN(Cc2ccccc2)C1 (stereo unspecified) | -1.33%
COc1cc(CNC(C)(C)CO)ccc1OCC(=O)Nc1ccc(C)cc1 | -4.89%
CC(C)Cn1c(CN(Cc2ccccc2)CC2CC2)cnc1S(C)(=O)=O | -12.5%
Cc1cccc[n+]1CC(=O)C12CC3CC(CC(C3)C1)C2 | -6.75%
CSCc1ccc(C(=O)N2CCCC(C(=O)c3ccc4c(c3)OCO4)C2)o1 (stereo unspecified) | -4.82%
CCCN(C)CC1CCN(C(C)C(=O)Nc2ccc(C(F)(F)F)cc2)C1 (stereo unspecified) | 93.9% (active)
CCn1ccnc1CN(C)C(=O)c1cc(COc2cccc3cnccc23)on1 | -1.51% and -6.44%
Cc1cccc(NCCNC(=O)c2oc(Br)cc2C)n1 | -6.38%
CC(Nc1ncnc2sc3c(c12)CCCC3)c1ccccc1 (stereo unspecified) | -2.34%
Cc1cccc(Nc2ncccc2C(=O)NCc2ccccn2)c1C | 1.13%
